PubChem BioAssay (Tox21)
“And” between values parts separate entries of the source, which are not always exact repeats. Equal values may be shown once. Inconclusive results are not listed. Where a call stands in place of a potency, no number is given. More than one record can exist for a structure, and the calls need not agree. The source made the active and inactive calls. Unless noted, calls follow the shape of the dose curve; as a rule, active = well fitted curve in the direction sought with a large enough effect in the repeat runs; inconclusive = weak or mixed curves; inactive = no such curve, though single readings can be large; an effect the other way counts as inactive or inconclusive.

Columns and labels:
[1] = qHTS assay to identify small molecule antagonists of the peroxisome proliferator-activated receptor delta (PPARd) signaling pathway - cell viability counter screen (AID 743213); also: nearly all actives have a fitted effect of over 50% in size; also: potency is read from the fitted curve at half-maximal effect
Summary of the method: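 Viability counter-screen, qHTS format: PPARd-bla HEK293H, L165041 300 nM final, 17 h compound exposure at 37 C, CellTiter-Glo luminescence after 30 min RT.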

[2] = qHTS assay to identify small molecule agonists of the farnesoid-X-receptor (FXR) signaling pathway - cell viability counter screen (AID 743218); also: nearly all actives have a fitted effect of over 45% in size; also: potency is read from the fitted curve at half-maximal effect
Summary of the method: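 After 16 h at 37 C with test compounds, FXR-bla HEK 293T cells were given LiveBLAzer B/G substrate for 2 h at RT and then CellTiter-Glo; luminescence was taken after 30 min.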

[3] = qHTS assay to identify small molecule antagonists of the farnesoid-X-receptor (FXR) signaling pathway - cell viability counter screen (AID 743221; active = well fitted cell-killing curve with a large enough effect in the repeat runs, not every such curve was filed as active; also: nearly all actives have a fitted effect of over 50% in size; also: potency is read from the fitted curve at half-maximal effect)
Summary of the method: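 Cytotoxicity is taken from ATP luminescence (CellTiter-Glo, 30 min, room temperature) in FXR-bla HEK 293T cells previously incubated 16 h at 37 C with compound and chenodeoxycholic acid at 50 uM final.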

[4] = qHTS assay to identify small molecule agonists of the vitamin D receptor (VDR) signaling pathway - cell viability counter screen (AID 743224); also: series mostly up to about 63 µM; nearly all actives have a fitted effect of over 50% in size
Summary of the method: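 Here cell health was gauged by luminescent ATP detection (CellTiter-Glo, 30 min RT) in VDR-bla cells that had been incubated with test compounds for 16 h at 37C and 5% CO2.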

[5] = qHTS assay to identify small molecule antagonists of the vitamin D receptor (VDR) signaling pathway - cell viability counter screen (AID 743225); also: nearly all actives have a fitted effect of over 50% in size; also: potency is read from the fitted curve at half-maximal effect
Summary of the method: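 Same-well multiplex: following 16 h treatment of HEK 293T cells carrying a UAS-driven beta-lactamase reporter with compound and agonist (3 nM final), and a 2 h FRET substrate step, CellTiter-Glo was added and luminescence read after 30 min.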

[6] = qHTS assay to identify small molecule agonists of the NFkB signaling pathway - cell viability counter screen (AID 1159515; calls by dose curve; also: nearly all actives have a fitted effect of over 55% in size; also: potency is read from the fitted curve at half-maximal effect)
Summary of the method: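 5 hr compound treatment of NFkB-bla ME-180 cells (2,000/well, seeded overnight beforehand), followed by reporter substrate for 1.5 hr. CellTiter-Glo added afterward; luminescence after 30 min RT.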

[7] = qHTS assay to identify small molecule agonists of the endoplasmic reticulum stress response signaling pathway (AID 1159516; active = well fitted activation curve with a large enough effect in the signal ratio in the repeat runs, not every such curve was filed as active; the % refers to the signal ratio)
Summary of the method: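 Reporter HeLa cells (ESRE-beta-lactamase) underwent 5 hr compound incubation at 37 C and 5% CO2 in quantitative HTS format. Detection followed 2 hr of FRET substrate loading at room temperature.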

[8] = qHTS assay to identify small molecule agonists of the endoplasmic reticulum stress response signaling pathway - cell viability counter screen (AID 1159517; calls by dose curve; also: nearly all actives have a fitted effect of over 50% in size; also: potency is read from the fitted curve at half-maximal effect)
Summary of the method: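 ESRE-bla HeLa cells, 1,500 per well, seeded overnight then treated with compounds for 5 hr at 37 C. After the beta-lactamase read, viability in the same wells is measured by CellTiter-Glo luminescence after 30 min at room temperature.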

[9] = qHTS assay to identify small molecule agonists of the AP-1 signaling pathway (AID 1159526; calls by dose curve; also: potency is read from the fitted curve at half-maximal effect)
[10] = qHTS assay to identify small molecule agonists of the RXR signaling pathway - cell viability counter screen (AID 1159529); also: nearly all actives have a fitted effect of over 50% in size; also: potency is read from the fitted curve at half-maximal effect
Summary of the method: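 Counter screen: CellTiter-Glo luminescence. Cells: RXR-alpha-UAS-bla HEK 293T. Medium: 2% charcoal-stripped FBS. Treatment: 16 h, 37 C. Reagent incubation: 30 min, RT.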

[11] = qHTS assay to identify small molecule antagonists of the retinoid acid receptor (RAR) signaling pathway - cell viability counter screen (AID 1159551); also: nearly all actives have a fitted effect of over 35% in size; also: potency is read from the fitted curve at half-maximal effect
Summary of the method: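 Seed C3RL4 cells; next day add compound, then retinol to 1 uM final; incubate 6 h at 37 C; add CellTiter-Glo; read luminescence after 30 min at RT.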

[12] = biological target: Bile acid receptor (Homo sapiens) (UniProt Q96RI1); assay: qHTS assay to identify small molecule antagonists of the farnesoid-X-receptor (FXR) signaling pathway (AID 743217; active = well fitted inhibition curve with a large enough effect in the signal ratio in the repeat runs, not every such curve was filed as active; the % refers to the signal ratio)
Bile acid receptor (Homo sapiens), sequence (Q96RI1 whole entry, looked up): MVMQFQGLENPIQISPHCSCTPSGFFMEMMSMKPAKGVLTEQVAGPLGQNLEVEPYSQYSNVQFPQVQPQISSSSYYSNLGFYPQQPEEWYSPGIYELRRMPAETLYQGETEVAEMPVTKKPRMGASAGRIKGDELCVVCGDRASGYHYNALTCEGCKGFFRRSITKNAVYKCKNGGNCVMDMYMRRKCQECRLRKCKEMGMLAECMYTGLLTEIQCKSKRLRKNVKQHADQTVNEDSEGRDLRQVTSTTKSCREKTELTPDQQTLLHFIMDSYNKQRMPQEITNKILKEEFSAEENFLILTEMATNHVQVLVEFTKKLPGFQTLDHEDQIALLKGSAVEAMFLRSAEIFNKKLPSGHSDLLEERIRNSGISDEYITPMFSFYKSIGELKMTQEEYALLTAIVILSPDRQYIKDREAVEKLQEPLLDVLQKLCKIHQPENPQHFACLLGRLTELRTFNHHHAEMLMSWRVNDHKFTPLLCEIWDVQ
Summary of the method: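 In this cell-based antagonist screen, inhibition of CDCA-driven (50 uM final) UAS-beta-lactamase expression in HEK 293T cells was measured by FRET fluorescence following 16 h compound exposure at 37 °C.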

[13] = biological target: Bile acid receptor (Homo sapiens) (UniProt Q96RI1); assay: qHTS assay to identify small molecule agonists of the farnesoid-X-receptor (FXR) signaling pathway (AID 743220; active = well fitted activation curve with a large enough effect in the signal ratio in the repeat runs, not every such curve was filed as active; the % refers to the signal ratio)
Summary of the method: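 Beta-lactamase reporter under UAS control in GeneBLAzer FXR HEK 293T cells (5000/well) measured with LiveBLAzer FRET substrate after 2 h at room temperature. Compound exposure lasted 16 h at 37C.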

[14] = qHTS assay to identify small molecule antagonists of the retinoid-related orphan receptor gamma (ROR-gamma) signaling pathway - cell viability counter screen (AID 1159520); also: nearly all actives have a fitted effect of over 50% in size; also: potency is read from the fitted curve at half-maximal effect
Summary of the method: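 Tet-on ROR gamma CHO cells were given compounds for 2 hr, then doxycycline hyclate at 1 uM final, and incubated 16 hr at 37 C. Viability was measured as ATP content by CellTiter-Glo luminescence.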

[15] = biological target: Nuclear receptor ROR-gamma (Homo sapiens) (UniProt P51449); assay: qHTS assay to identify small molecule antagonists of the retinoid-related orphan receptor gamma (ROR-gamma) signaling pathway (AID 1159521; also: nearly all actives have a fitted effect of over 50% in size; also: potency is read from the fitted curve at half-maximal effect)
Summary of the method: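 Inducible-expression reporter assay: doxycycline (1 uM final) switched on RORγ in CHO cells bearing a ROR response element-luciferase construct, with test compounds present from 2 h beforehand. Decreased luminescence after 16 h defined antagonist activity.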

[16] = qHTS assay to identify small molecule agonists of the AP-1 signaling pathway - cell viability counter screen (AID 1159525; calls by dose curve; also: nearly all actives have a fitted effect of over 55% in size)
Summary of the method: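 AP-1-bla ME-180 cells in Opti-MEM with 0.5% dialyzed FBS, compound exposure 5 h at 37 C in 15-point titration. Viability read in the same wells as ATP content by CellTiter-Glo luminescence, normalised to tetra-n-octylammonium bromide and DMSO controls.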

[17] = biological target: Vitamin D3 receptor (Homo sapiens) (UniProt P11473); assay: qHTS assay to identify small molecule agonists of the vitamin D receptor (VDR) signaling pathway (AID 743222; calls by dose curve)
Vitamin D3 receptor (Homo sapiens), sequence (P11473 whole entry, looked up): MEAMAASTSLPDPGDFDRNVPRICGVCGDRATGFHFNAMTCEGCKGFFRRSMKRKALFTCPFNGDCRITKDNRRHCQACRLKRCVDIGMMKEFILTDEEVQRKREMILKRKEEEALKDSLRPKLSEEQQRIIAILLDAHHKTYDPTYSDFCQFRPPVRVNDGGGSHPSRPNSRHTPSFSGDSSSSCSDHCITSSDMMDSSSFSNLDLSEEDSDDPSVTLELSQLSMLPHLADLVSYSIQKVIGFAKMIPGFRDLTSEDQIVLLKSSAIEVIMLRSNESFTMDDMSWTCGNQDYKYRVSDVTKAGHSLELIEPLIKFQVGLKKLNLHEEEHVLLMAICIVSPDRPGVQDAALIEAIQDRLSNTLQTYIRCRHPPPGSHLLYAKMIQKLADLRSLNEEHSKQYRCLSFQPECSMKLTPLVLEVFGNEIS
Summary of the method: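 VDR-bla cells were seeded, left 4 h, treated with compounds in DMSO for 16 h, incubated 2 h at RT with B/G FRET substrate, and read for fluorescence.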

[18] = biological target: Vitamin D3 receptor (Homo sapiens) (UniProt P11473); assay: qHTS assay to identify small molecule antagonists of the vitamin D receptor (VDR) signaling pathway (AID 743223; active = well fitted inhibition curve with a large enough effect in the signal ratio in the repeat runs, not every such curve was filed as active; the % refers to the signal ratio)
Summary of the method: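 Quantitative HTS in VDR-bla reporter cells stimulated with 1alpha,25-dihydroxyvitamin D3, 3 nM final. Compound exposure 16 h, 37C, 5% CO2. Read-out: beta-lactamase FRET substrate fluorescence, 2 h RT.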

[19] = biological target: Retinoic acid receptor RXR-alpha (Homo sapiens) (UniProt P19793); assay: qHTS assay to identify small molecule agonists of the RXR signaling pathway (AID 1159527; calls by dose curve; also: nearly all actives have a fitted effect of over 35% in size; also: potency is read from the fitted curve at half-maximal effect)
Retinoic acid receptor RXR-alpha (Homo sapiens), sequence (P19793 whole entry, looked up): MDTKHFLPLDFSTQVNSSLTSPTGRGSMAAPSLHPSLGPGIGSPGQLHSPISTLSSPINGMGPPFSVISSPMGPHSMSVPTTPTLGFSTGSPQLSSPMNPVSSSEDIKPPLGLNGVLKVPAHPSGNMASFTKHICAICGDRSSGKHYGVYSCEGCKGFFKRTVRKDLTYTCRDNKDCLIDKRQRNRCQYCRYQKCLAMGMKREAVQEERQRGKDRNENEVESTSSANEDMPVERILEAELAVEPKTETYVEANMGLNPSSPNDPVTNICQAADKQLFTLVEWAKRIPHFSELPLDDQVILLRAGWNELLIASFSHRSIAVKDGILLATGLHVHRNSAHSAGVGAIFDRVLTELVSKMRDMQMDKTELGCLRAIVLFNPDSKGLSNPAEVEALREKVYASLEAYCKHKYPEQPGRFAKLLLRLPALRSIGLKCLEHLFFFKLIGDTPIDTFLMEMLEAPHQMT
Summary of the method: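 Compounds in DMSO were added to RXR-alpha-UAS-bla HEK 293T cells kept in 2% charcoal-stripped serum, and incubated 16 hr at 37 C with 5% CO2. Reporter signal came from a 2 hr B/G FRET substrate step.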

[20] = biological target: Peroxisome proliferator-activated receptor delta (Homo sapiens) (UniProt Q03181); assay: qHTS assay to identify small molecule agonists of the peroxisome proliferator-activated receptor delta (PPARd) signaling pathway (AID 743212; calls by dose curve)
Peroxisome proliferator-activated receptor delta (Homo sapiens), sequence (Q03181 whole entry, looked up): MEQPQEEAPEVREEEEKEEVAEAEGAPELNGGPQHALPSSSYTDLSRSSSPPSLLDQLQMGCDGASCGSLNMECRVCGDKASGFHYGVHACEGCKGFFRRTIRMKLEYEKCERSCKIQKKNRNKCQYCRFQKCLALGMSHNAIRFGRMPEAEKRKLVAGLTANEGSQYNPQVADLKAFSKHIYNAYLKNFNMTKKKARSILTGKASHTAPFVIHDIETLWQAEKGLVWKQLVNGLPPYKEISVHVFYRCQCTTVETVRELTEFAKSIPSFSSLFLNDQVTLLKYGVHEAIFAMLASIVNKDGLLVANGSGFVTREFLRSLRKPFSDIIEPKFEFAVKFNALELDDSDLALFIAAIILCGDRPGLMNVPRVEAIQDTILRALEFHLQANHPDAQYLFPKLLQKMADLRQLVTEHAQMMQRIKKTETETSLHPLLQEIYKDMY
Summary of the method: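 GeneBLAzer UAS-bla HEK293H cells carrying a PPARδ construct were exposed to compounds at 37 °C. Beta-lactamase activity was read by FRET fluorescence after 2 h at room temperature with LiveBLAzer B/G substrate.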

SMILES	Potency [1]	Potency [2]	Potency [3]	Potency [4]	Potency [5]	Potency [6]	outcome [7]	Potency [8]	Potency [9]	Potency [10]	Potency [11]	Potency [12]	outcome [13]	Potency [14]	Potency [15]	Potency [16]	outcome [17]	Potency [18]	Potency [19]	outcome [20]
CC(=O)O	inactive	inactive	inactive	inactive	inactive	inactive	inactive	inactive	inactive	inactive	inactive	–	–	–	–	–	–	–	–	–
CCC(=O)C(CC(C)N(C)C)(c1ccccc1)c1ccccc1 (stereo not given)	inactive and 37.4 µM (active)	inactive	inactive	–	–	43.8 µM (active) and inactive	inactive	inactive	inactive	43.8 µM (active)	inactive	inactive	inactive	inactive	48.8 µM (active)	inactive	–	–	–	–
Nc1ccccc1	–	inactive	inactive	–	inactive	inactive	inactive	inactive	inactive	inactive	inactive	–	–	inactive	inactive	–	inactive	inactive	inactive	–
CCCCn1cc[n+](C)c1	–	inactive	inactive	–	inactive	inactive	inactive	inactive	inactive	inactive	inactive	–	–	–	–	inactive	–	–	–	–
O=C(O)c1nc(Cl)ccc1Cl	inactive	inactive	inactive	–	inactive	inactive	inactive	inactive	inactive	inactive	inactive	–	–	inactive	inactive	–	–	–	–	–
Cc1cc(Cl)ccc1OCC(=O)O	inactive	inactive	inactive	–	inactive	inactive	inactive	inactive	inactive	inactive	inactive	–	–	–	inactive	–	inactive	inactive	–	–
CC(Cl)(Cl)C(=O)O	–	inactive	inactive	–	inactive	inactive	inactive	inactive	inactive	inactive	inactive	–	–	–	inactive	–	inactive	inactive	–	inactive
CCCC[n+]1ccccc1	–	inactive	inactive	–	inactive	inactive	inactive	inactive	inactive	inactive	inactive	–	–	inactive	inactive	–	–	–	inactive	–
CCC[N+]1(C)CCCC1	inactive	inactive	inactive	inactive	inactive	inactive	inactive	inactive	inactive	inactive	inactive	–	–	–	inactive	–	–	–	–	inactive
O=c1[nH]c(=O)n(Cl)c(=O)n1Cl	inactive	inactive	inactive	inactive	inactive	inactive	–	inactive	inactive	inactive	inactive	–	–	inactive	inactive	–	–	–	–	–
O=[N+]([O-])O	–	inactive	inactive	–	inactive	inactive	inactive	inactive	inactive	inactive	inactive	–	–	inactive	–	–	–	–	–	–
CCOP(=S)(OCC)Oc1ccc2c(C)c(Cl)c(=O)oc2c1	–	inactive	inactive	–	inactive	inactive	inactive	inactive	inactive	inactive	inactive	–	–	–	inactive	–	–	–	–	inactive
CC[n+]1ccccc1	inactive	inactive	inactive	–	inactive	inactive	inactive	inactive	inactive	inactive	inactive and 54 µM (active)	–	–	–	inactive and 1.71 µM (active)	inactive	–	–	–	–
COc1ccccc1N	–	inactive	inactive	–	inactive	inactive	–	inactive	inactive	inactive	inactive	–	–	inactive	inactive	–	–	–	–	–
CCC[N+]1(C)CCCCC1	–	inactive	inactive	inactive	inactive	inactive	–	inactive	inactive	inactive	inactive	–	–	inactive	inactive	inactive	–	–	–	–
O=C(O)CCl	–	inactive	inactive	inactive	inactive	inactive	inactive	inactive	inactive	inactive	inactive	–	–	inactive	inactive	inactive	inactive	inactive	–	–

SMILES	Potency [1]	Potency [2]	Potency [3]	Potency [4]	Potency [5]	Potency [6]	outcome [7]	Potency [8]	Potency [9]	Potency [10]	Potency [11]	Potency [12]	outcome [13]	Potency [14]	Potency [15]	Potency [16]	outcome [17]	Potency [18]	Potency [19]	outcome [20]
O=c1nc(O)n(Cl)c(=O)n1Cl	–	inactive	inactive	inactive	inactive	inactive	–	inactive	inactive	inactive	inactive	–	–	inactive	inactive	inactive	–	–	–	–
Nc1ccc(Cl)cc1	–	inactive	inactive	–	–	inactive	–	inactive	inactive	inactive	inactive	–	–	inactive	inactive	–	–	–	8.71 µM (active) and inactive	inactive
Nc1ccc(-c2ccc(N)cc2)cc1	inactive	inactive	inactive	–	inactive	inactive	–	inactive	inactive	inactive	inactive	–	–	inactive	inactive	–	inactive	inactive	–	–
Oc1ccccc1-c1ccccc1	–	inactive	inactive	–	inactive	inactive	–	inactive	inactive	inactive	inactive	–	–	inactive	inactive	inactive	inactive	inactive	–	inactive
OCCOc1ccccc1	–	inactive	inactive	–	inactive	inactive	inactive	inactive	inactive	inactive	inactive	inactive	inactive	–	inactive	–	inactive	inactive	–	inactive
CNC	–	inactive	inactive	inactive	inactive	inactive	inactive	inactive	inactive	inactive	inactive	–	–	–	inactive	inactive	inactive	inactive	inactive	inactive
C1CCC(NC2CCCCC2)CC1	inactive	inactive	inactive	–	inactive	inactive	–	inactive	inactive	inactive	inactive	–	–	inactive	inactive	–	inactive	inactive	–	inactive
CCCC[n+]1ccc(C)cc1	–	inactive	inactive	–	inactive and 48.7 µM (active)	inactive	inactive	inactive	13.8 µM (active) and inactive	inactive and 34.5 µM (active)	inactive	–	–	inactive and 60.8 µM (active)	–	–	–	–	–	–
CC[N+](CC)(CC)CC	inactive	inactive	inactive	inactive	inactive	inactive	inactive	inactive	inactive	inactive	inactive	–	–	inactive	inactive	–	inactive	inactive	–	–
Cc1cc(Cl)ccc1N	–	inactive	inactive	–	inactive	inactive	–	inactive	inactive	inactive	inactive	–	–	inactive	inactive	–	–	–	–	inactive
CCNc1nc(Cl)nc(NCC)n1	–	inactive	inactive	–	inactive	inactive	inactive	inactive	inactive	inactive	inactive	inactive	inactive	–	48.8 µM (active) and inactive	–	inactive	inactive	–	–
Oc1cccc2cccnc12	–	inactive and 949 nM (active)	776 nM [cytotoxic] (active) and inactive	–	inactive and 8.71 µM (active)	inactive and 977 nM (active)	inactive	780 nM (active) and 155 nM (active)	inactive	780 nM (active) and 692 nM (active) and inactive	inactive and 7.7 µM (active)	–	–	–	774 nM (active) and 864 nM (active) and inactive	–	inactive	inactive	inactive	–
C=CCOC(Cn1ccnc1)c1ccc(Cl)cc1Cl (stereo not given)	–	inactive	inactive	–	inactive	inactive	–	inactive	–	inactive	inactive	–	–	inactive	21.8 µM (active) and 29.8 µM (active)	–	inactive	inactive	inactive	–
C[C@]12CCC(=O)C=C1CC[C@@H]1[C@@H]2CC[C@]2(C)C(=O)CC[C@@H]12	–	inactive	inactive	–	inactive	inactive	inactive	inactive	inactive	inactive	inactive	inactive	inactive	–	23.9 µM (active) and inactive	–	–	–	inactive	inactive
O=C(O)COc1ccc(Cl)cc1Cl	–	inactive	inactive	–	inactive	inactive	inactive	inactive	inactive	inactive	inactive	–	–	–	–	–	inactive	inactive	–	inactive
